# The panel holds about 83,000 compounds, 20% with a hit somewhere; the sample as a whole holds those more often.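 Plates (96-well) were seeded with cells, treated with compound at one concentration, and incubated for 48 hours before percent growth was determined.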 Values without a mark were called inactive. Calls of active or inactive are those of the source. Rule for the calls: active = growth percent below 10; inactive = the rest.
# Test system: SK-OV-3 ovarian
# Experiment: NCI-60 one-dose screen, 48 h (100 = growth as untreated, 0 = no growth, -100 = all killed)
# Settings: 10 µM unless noted
row,Structure (SMILES),growth
1,Cc1ccc(C2=NN(c3ccc(S(N)(=O)=O)cc3)C(c3cn(-c4ccccc4)nc3-c3ccccc3)C2)cc1 (centres undefined),93.4%
2,CCN1C(=O)N(CC)C2C1NN=c1s/c(=C\c3cccc(F)c3)c(=O)n12 (centres undefined),72.3%
3,O=c1[nH]c(-c2cn(-c3ccc(Cl)cc3)nn2)nc2ccccc12,38.9%
4,C=CCN=C1NC(=O)/C(=C/c2cc(C(C)(C)C)c(O)c(C(C)(C)C)c2)S1,74.8%
5,O=c1[nH]c(CN2CCN(c3ccccc3F)CC2)nc2sc3c(c12)CCC3,96.5%
6,COc1ncc(-c2ccc3ncnc(Nc4cccc(Cl)c4)c3c2)cc1NS(=O)(=O)C1CC1,8.08% (active)
7,Nc1nc(Cl)c2c(ncn2Cc2ccc(CCl)cc2)n1,103%
8,O=S(=O)(NCCCNc1cc(-c2cn(-c3ccccc3)nc2-c2cccc(O)c2)ccn1)c1cccc2ccccc12,58.8%
9,CC1CCN(C(=O)CSc2nc3sc4c(c3c(=O)[nH]2)CCCC4)CC1,103%
10,Cc1cc(Nc2nc(C(=O)Nc3ccccc3)nc3ccccc23)n[nH]1,39.3%
11,O=[N+]([O-])c1cc(S(=O)(=O)OCC2CO2)ccc1Cl (centres undefined),104%
12,N#CC1=C(N)n2nc(-c3ccncc3)nc2NC1c1cccc2ccccc12 (centres undefined),98.2%
13,O=C1NC(Cc2c[nH]c3ccccc23)C(=O)N1Cc1ccc(Cl)cc1 (centres undefined),101%
14,CSc1ccccc1C#C/C=C\C#Cc1ccccc1N1CCCC1=O,85.8%
